Rows were chosen to be rich in hits. Some 3.9% of all compounds tested hit in one or more screens of this group.
D1 antag: human D1 dopamine receptor antagonism; P21728; HEK293 TREx D1 cells, calcium flux, dopamine EC80; hits give low values; activity change, negative = inhibition, % at 10 µM; 360,000 compounds, 3.2% hits; in the data active = activity change below about -30%; also: % is scaled to controls: 0 for no effect and ±100 for the full control effect
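Using tetracycline-induced force-coupled D1 Hek293 cells and a calcium dye, signals were followed for 180 s after compound, then for 180 s after EC80 dopamine, to detect inhibitors.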
GALK inhibitor: galactokinase (human) inhibition | P51570 | Purified GALK, Kinase-Glo residual ATP luminescence | Potency, µM (titrated, usually from 57.5 µM), for the others: at the highest dose activity change, negative = inhibition, actives largely listed as inhibitors | 270,000 compounds, 0.007% hits | AID 1868; also: potency is read from the fitted curve at half-maximal effect; % is scaled to controls: 0 for no effect and ±100 for the full control effect
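Compounds were pin-transferred into ATP buffer (35 uM final), then GALK plus galactose (5 nM, 100 uM final) was added. After 1 h at room temperature, Kinase-Glo Plus was added and luminescence read after 10 min.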
Eya2 phos inh: inhibitors of human Eya2 phosphatase activity. recombinant Eya2, OMFP fluorescence dephosphorylation (OMFP is methylfluorescein phosphate). 330,000 compounds, 0.006% hits. AID 488837. Potency, µM (titrated, usually from 76.9 µM), for the others: at the top dose activity, negative = inhibition, actives largely listed as inhibitors; also: potency is read from the fitted curve at half-maximal effect; % is scaled to controls: 0 for no effect and ±100 for the full control effect
Target sequence (O00167 whole entry, looked up): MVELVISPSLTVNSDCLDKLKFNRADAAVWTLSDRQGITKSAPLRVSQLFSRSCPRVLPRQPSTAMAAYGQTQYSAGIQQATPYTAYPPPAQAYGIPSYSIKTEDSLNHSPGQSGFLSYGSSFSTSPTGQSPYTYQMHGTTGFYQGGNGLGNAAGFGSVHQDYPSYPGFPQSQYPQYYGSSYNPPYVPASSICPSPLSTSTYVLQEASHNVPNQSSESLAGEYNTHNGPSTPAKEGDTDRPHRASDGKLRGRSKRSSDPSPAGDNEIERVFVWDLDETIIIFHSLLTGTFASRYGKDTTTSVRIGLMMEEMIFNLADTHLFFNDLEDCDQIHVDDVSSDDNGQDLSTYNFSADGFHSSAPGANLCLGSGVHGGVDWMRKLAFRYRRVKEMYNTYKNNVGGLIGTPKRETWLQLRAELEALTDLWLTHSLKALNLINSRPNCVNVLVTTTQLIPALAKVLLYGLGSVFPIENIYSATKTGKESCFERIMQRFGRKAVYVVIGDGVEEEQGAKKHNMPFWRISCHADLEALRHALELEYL
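Eya2 protein (added as 0.2 uM solution) was preincubated with compound for 10 min at ambient temperature in 50 mM HEPES pH 7.5, 50 mM NaCl, 5 uM MgCl2, 0.05% BSA, 1 mM DTT. OMFP (added at 50 uM) then reacted 10 min; fluorescence read at 485/525 nm.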
D1 agonist: activates the human D1 dopamine receptor; P21728; HEK293 T-REx D1 cells, calcium flux, agonist mode; activation, % at 2 µM; 360,000 compounds, 1% hits; in the data active = activation above about 30%; also: 0% is about no effect
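Inducible HEK293 T-REx D1 cells, force-coupled to calcium signalling, were plated at 4000 cells/well with tetracycline and held overnight at 30 C. After no-wash calcium dye loading, compound-evoked calcium rise over 180 s flagged agonists.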
D1 PAM: enhances dopamine response at the human D1 receptor | AID 504651 | potentiation, % at 10 µM | HEK293 TREx D1 cells, calcium flux, dopamine EC20 potentiation | 360,000 compounds, 0.036% hits; in the data active = potentiation above about 30%; also: 0% is about no effect
USP2a inh: USP2a (human) protease inhibition. O75604. Potency, µM (series often up to 38.3 µM), inactives show at the highest dose activity change, negative = inhibition, usual class: inhibitors. AID 463254. 330,000 compounds, 0.01% hits. USP2 core, Ub-CHOP2 coupled fluorogenic reporter, 485/531;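 also: potency is read from the fitted curve at half-maximal effect; plate controls were DMSO wells for no effect and full inhibition by NEM control for full effect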
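USP2 core (10nM final) preincubated 30min RT with compound in 20mM Tris-HCl pH 8.0, 2mM CaCl2, 2mM beta-mercaptoethanol, 0.05% CHAPS; 25nM Ub-CHOP2 plus 25nM reporter substrate added, fluorescence (Ex485/Em531) read after 60min.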
Starred values were filed as active, the others as inactive; ? = inconclusive; · = no result given; ! = repeats disagree. Unless noted, calls follow the shape of the dose curve; as a rule, active = well fitted inhibition curve with a large enough effect; inconclusive = small, poorly fitted or top-dose-only effect, or effect the other way; inactive = flat fitted curve, though single readings scatter.

SMILES	D1 antag	GALK inhibitor	Eya2 phos inh	D1 agonist	D1 PAM	USP2a inh
O=C(COC(=O)/C=C/c1ccc(F)cc1)Nc1ccc2[nH]c(=O)[nH]c2c1	-13	·	26%	3	-12	1%
O=S(=O)(NCCN1CCOCC1)c1cc(Cl)c(Cl)cc1Cl	-31*	7%	-4%	6	-5	-1%
COc1ccc(-c2noc(-c3ccc(N4CCCC4)c([N+](=O)[O-])c3)n2)cc1OC	-38*	·	·	7	-2	·
O=C1NC(=O)/C(=C\c2ccccc2Oc2ccc(F)c(F)c2)S1	-34*	-5%	9%	8	-2	-2%
CCOC(=O)c1c(C)sc(-c2c(-c3cc(C)ccc3C)[nH]c3c2c(=O)[nH]c(=O)n3C)c1O	12	·	·	20	1	·
Cc1cc(N/N=C/c2ccc(Cl)cc2Cl)nc(NCc2ccccc2)n1	-48*	·	6%	16	-4	-1%
O=[N+]([O-])c1cccc(-c2csc(Nc3ccccc3)n2)c1	-30*	-3%	-18%	4	-12	0%
CCC(C(=O)NC1CC(C)(C)NC(C)(C)C1)c1ccccc1 (configuration not stated)	-4	8%	10%	-1	-14	-1%
CC(NCCC(c1ccccc1)c1ccccc1)c1ccccc1 (configuration not stated)	17	4%	-3%	60*	7	3%
CS(=O)(=O)Nc1nnc(SCC(=O)Nc2cccc([N+](=O)[O-])c2)s1	-79*	0%	-3%	2	-4	3%
O=C(COc1cc(Cl)c(Cl)cc1Cl)Nc1cccc(O)c1	-22	2%	-4%	3	1	0%
CCN1CCN(S(=O)(=O)c2ccc(Cl)c(C(=O)Nc3ccc(OC(F)F)cc3)c2)CC1	-33*	6%	-9%	8	-13	1%
FC(F)(F)c1cccc(NC(=S)NNC(=S)Nc2cccc(C(F)(F)F)c2)c1	-34*	-6%	-13%	2	-5	2%
CCOc1ccc(C(=O)NCC2CCCO2)cc1OCC (configuration not stated)	-10	3%	-6%	2	4	-1%
O=C(O)CC1c2ccccc2C=Cc2ccccc21	-32*	·	14%	0	-6	1%
COc1ccc(NC(=O)c2oc3ccc(S(=O)(=O)N(C)C4CCCCC4)cc3c2C)cc1Cl	-30*	·	·	-2	0	·
Cc1[nH]nc(N2CCCCCC2)c1[N+](=O)[O-]	-41*	-2%	-9%	1	-9	1%
COc1ccc(CCNCc2c(OC)ccc3ccccc23)cc1OC	-28	-8%	-3%	38*	-1	6%
Cc1ccc(NC(=O)CN2CCN(S(=O)(=O)c3cccs3)CC2)cc1S(=O)(=O)N(C)C	-36*	0%	-19%	5	-10	0%
COc1ccccc1N1CCN(C(=O)c2cc3c(s2)-c2ccccc2OC3)CC1	-4	·	9%	3	-12	3%
O=C(CCn1ccc2cc(S(=O)(=O)N3CCCC3)ccc21)NCc1ccccc1F	-31*!	-1%	-14%	5	-2	1%
COc1ccc(C(=O)Nc2ccc(-c3cc(C(F)(F)F)nn3-c3ccccc3)cc2)cc1OC	-12	·	·	8	1	·
O=S(=O)(c1ccc(NC(=S)N/N=C/c2ccc(Oc3ccccc3)cc2)cc1)N1CCOCC1	-11	2%	9%	1	-3	2%
NC(=O)c1ccccc1C[C@H](C(=O)O)N1C(=O)c2ccc(C(=O)O)cc2C1=O	-3	·	-5%	2	-3	-2%
CN(CC(=O)Nc1ccc(N2CCOCC2)cc1)C(=O)c1cccc(Cl)c1Cl	-36*	·	5%	3	-9	1%
SMILES	D1 antag	GALK inhibitor	Eya2 phos inh	D1 agonist	D1 PAM	USP2a inh
O=S(=O)(c1cccc(F)c1)N1CCN(S(=O)(=O)c2ccc3c(c2)OCCO3)CC1	-8	·	·	1	5	·
Fc1ccc(-n2nnc(-c3cccnc3)n2)cc1	4	2%	11%	-4	-4	1%
CCOC(=O)c1[nH]c(C)c(C(=O)N2CCN(c3ccc(OC)cc3)CC2)c1C	-11	1%	-21%	1	0	-1%
CNC(=S)/N=C/NOCc1ccc(Cl)cc1Cl	-39*	0%	-3%	22	-6	1%
CCCn1c(N2CCN(C)CC2)nc2c1c(=O)[nH]c(=O)n2C	-31*	-2%	-2%	2	-10	0%
CCOc1ccccc1CNC(=O)c1ccc2nc(CCc3ccccc3)oc2c1	-7	·	·	14	-3	·
COc1ccc(NC(=O)C(Cl)=C(Cl)Cl)cn1	-10	1%	15%	1	-5	4%
Cc1ccc(CNC(=O)CCSCc2cnn(-c3ccccc3)c2-n2cccc2)cc1	-34*	·	·	-2	-3	·
O=C(/C=C/c1cccc([N+](=O)[O-])c1)NCc1ccc2c(c1)OCO2	9	-4%	-3%	2	-2	2%
COc1ccc(C(=O)CSc2nnc(CNC(=O)c3ccccc3)o2)cc1	-5	-3%	9%	21	-5	1%
Cc1cccc(NC(=S)NC2CC3CCC(C2)N3Cc2ccco2)c1C (configuration not stated)	-21	·	2%	1	-3	3%
COc1ccc(S(=O)(=O)N(CC(=O)Nc2ccccc2Cl)Cc2ccccc2)cc1	-18	·	·	21	-4	·
C(#Cc1ccc(C#CCN2CCCC2)cc1)CN1CCCC1	-32*	0%	7%	8	-4	3%
CCOC(=O)c1c(NC(=S)Nc2ccc(OC)cc2)sc2c1CCCCC2	7	·	1%	3	1	2%
CCc1cccc(C)c1Nc1c(-c2ccc(N3CCOCC3)cc2)nc2ncccn12	11	·	·	32*	-1	·
Cn1cc(S(=O)(=O)N2CCCC2)cc1C(=O)Nc1cccc(C(F)(F)F)c1	0	5%	2%	7	1	2%
COc1ccc2oc(C(=O)N3CCN(C(=O)c4ccco4)CC3)c(C)c2c1	-36*	·	-27%	3	-14	-8%
CCCn1c(N2CCOCC2)nc2c1c(=O)[nH]c(=O)n2C	-6	-3%	4%	5	0	2%
O=C(CSc1nnc(-c2ccc(O)cc2)o1)c1ccc(Br)cc1	30	·	·	39*	-2	·
Cc1ccc(CNC(=O)CN(C2CCCCC2)S(C)(=O)=O)cc1	10	-2%	9%	-2	-9	3%
CCCSCCCNC(=O)c1sc2nc(C)cc(C)c2c1-n1cccc1	4	·	·	1	-1	·
c1ccc(CN2CCC3(CCCc4ccccc43)CC2)cc1	-49*	·	5%	1	-6	1%
CCOc1ccc(NC(=O)c2c[nH]n3c(=O)cc(C4CCN(C(=O)OC(C)(C)C)CC4)nc23)cc1	-32*	-14%	-16%	2	-3	-1%
